Consider eight molecules from PubChem BioAssay (NCI).

The structures appear in SMILES notation. This is part of a sample that, as a whole, favours compounds with a hit. Of some 79,000 tested, about 15% had one in any assay. The source made the active and inactive calls. Rule as the data show it: active = growth inhibition above about 70%; inactive = the rest.

The nature of this assay: NCI Yeast Anticancer Drug Screen. Data for the wt2 strain (AID 169).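 Also: 0% = growth of vehicle-treated yeast cultures.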 Conditions: S. cerevisiae wt2 strain growth inhibition, hits give high values. On the procedure: Growth inhibition of yeast strains with defined genetic alterations is measured as a screen for potential anti-cancer activity. Selected strains with alterations in DNA damage repair or cell cycle control were exposed to compounds and growth inhibition was measured relative to vehicle treated controls. The strain used in this assay is wt2

As for `COc1cc(C2SCC(=O)N2c2ccc(-c3ccc(-n4c(-c5ccccc5)nc5ccccc5c4=O)cc3)cc2)cc(OC)c1OC` (stereo not given), the growth inhibition reads like this: (at 1.2 µM) -1% (inactive); (at 3.7 µM) -2% (inactive); (at 11.0 µM) -2% (inactive); (at 33.0 µM) -3% (inactive); (at 100.0 µM) -8% (inactive).

On to `CN(C)c1ccc(Sc2ccc3nc(N)nc(N)c3c2)cc1`, for which the growth inhibition reads like this: (at 1.2 µM) -4% (inactive); (at 3.7 µM) -1% (inactive); (at 11.0 µM) 9% (inactive); (at 33.0 µM) 7% (inactive); (at 100.0 µM) 1% (inactive).

Consider `CC[C@@]1(O)C(=O)OCc2c1cc1n(c2=O)Cc2cc3c(CN(C)C)c(O)ccc3nc2-1`, for which the growth inhibition is -1% (inactive) (at 1.2 µM); 7% (inactive) (at 3.7 µM); -3% (inactive) (at 11.0 µM); -2% (inactive) (at 33.0 µM); -12% (inactive) (at 100.0 µM).

Regarding `COc1ccccc1/C=C1\Sc2scc(-c3cccc([N+](=O)[O-])c3)[n+]2C1=O`, the growth inhibition (at 1.2 µM) was 18% (inactive); the growth inhibition (at 3.7 µM) is 59% (inactive); the growth inhibition (at 11.0 µM) is 98% (active); the growth inhibition (at 33.0 µM) was 98% (active); the growth inhibition (at 100.0 µM) was 95% (active).

`Oc1ccc2ccccc2c1C(c1ccc(Cl)cc1)c1c(O)ccc2ccccc12`: the growth inhibition is -22% (inactive) (at 1.2 µM); -36% (inactive) (at 3.7 µM); -20% (inactive) (at 11.0 µM); 16% (inactive) (at 33.0 µM); 80% (active) (at 100.0 µM).

For the molecule `CCCC/C=C/C(CC)(C(=O)OCC)C(=O)OCC`, the growth inhibition (at 1.2 µM) is -3% (inactive); the growth inhibition (at 3.7 µM) was -4% (inactive); the growth inhibition (at 11.0 µM) is -5% (inactive); the growth inhibition (at 33.0 µM) was -5% (inactive); the growth inhibition (at 100.0 µM) was -5% (inactive).

With `CCC(C)COC(=O)c1ccc(N=Cc2ccc(C=Nc3ccc(C(=O)OCC(C)CC)cc3)cc2)cc1` (stereo not given), the growth inhibition (at 1.2 µM) is 0% (inactive); the growth inhibition (at 3.7 µM) was -2% (inactive); the growth inhibition (at 11.0 µM) was 0% (inactive); the growth inhibition (at 33.0 µM) was 2% (inactive); the growth inhibition (at 100.0 µM) was 5% (inactive).

Consider `O=C1c2ccccc2C(=O)c2c(NC3CCCCC3)ccc(Nc3ccc(S(=O)(=O)O)cc3)c21`, for which the growth inhibition runs as follows: (at 1.2 µM) -3% (inactive); (at 3.7 µM) -4% (inactive); (at 11.0 µM) 5% (inactive); (at 33.0 µM) 80% (active); (at 100.0 µM) 62% (inactive).
